Measured values published in PubChem BioAssay AID2685 (National Center for Advancing Translational Sciences (NCATS), 2010).
Screen size: about 320,000 compounds; about 2,100 (0.66%) were called active. Not shown: some 53% with an inconclusive outcome. The call rests on the fitted dose curve; in most records, active means well fitted inhibition curve with a large enough effect in the signal ratio, with a control signal flat (not every such curve was filed as active); inconclusive means small, poorly fitted or top-dose-only effect, or effect the other way, or a change in a side signal; inactive means flat fitted curve, though single readings scatter; the % refers to the signal ratio. Many of the other results were omitted from the sample, so actives are more common in it than they were.

Experiment: qHTS Assay for Lipid Storage Modulators in Drosophila S3 Cells;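 on cell number change: cells counted by Cell Tracker Red CMTPX staining in the red channel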; on lipid storage change, negative = inhibition: on the % scale 0 is the no-effect control and ±100 the full control effect
Details: BODIPY lipid droplet fluorescence, 18-24 h, cells fed with added oleic acid; cell number change: measured here: cell count max response; series mostly up to 46.1 µM; lipid storage change, negative = inhibition: at the top concentration
Method in brief: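 Drosophila S3 cells got compounds at several concentrations plus oleic acid (400 uM solution). Laser-scanning cytometry with 488 nm excitation read lipid droplets at 500-530 nm and cells at 575-640 nm. Percent activity was relative to 20 uM Triacsin C.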
Potency means the concentration at half of the fitted maximal effect.

| SMILES | lipid storage change, negative = inhibition | cell number change | Potency | outcome |
| --- | --- | --- | --- | --- |
| COc1ccc(C(=O)NCCNc2nc3ccc(C)cc3cc2C#N)cc1 | – | -23.8% | 20.6 µM (active) | – |
| O=C(C1=C(O)C(=O)N(CCN2CCOCC2)C1c1ccc(F)cc1)c1cccs1 (stereo unspecified) | – | -5.07% | 18.4 µM (active) | – |
| COc1cccc(OC)c1C(=O)NC(C)c1ccccc1 (stereo unspecified) | 2.45% (inactive) | 0.137% | – | – |
| O=C(CCCSc1ccc(Cl)cc1)Nc1cc(S(=O)(=O)N2CCOCC2)ccc1O | 5.44% (inactive) | -18.8% | – | – |
| COc1ccc(OC)c(NC=C2C(=O)OC3(CCCCC3)OC2=O)c1 | -31.6% (inactive) | -8.05% | – | – |
| S=c1[nH]nc(-c2ccncc2)n1/N=C/c1cccc2ccccc12 | – | 15.5% | – | inactive |
| CNC(=O)c1ccc(OC2CSC2)cc1 | – | -3.88% | 16.4 µM (active) | – |
| COc1ccc(-c2csc(NC(=O)CN3C(=O)NC4(CCCC4)C3=O)n2)c(OC)c1 | – | – | 6.51 µM (active) | – |
| COc1ccccc1CCC(=O)OCC(=O)Nc1cc(C)nn1-c1ccccc1 | 17.4% (inactive) | 9.67% | – | – |
| N=c1c(S(=O)(=O)c2ccc(Br)cc2)cc2c(=O)n3ccccc3nc2n1C1CCCCC1 | – | 2.36% | – | inactive |
| COc1ccc(S(=O)(=O)N2CCC(C(=O)NCCc3ccccc3)CC2)cc1 | 4.73% (inactive) | 20.5% | – | – |
| CC(C)c1cc(C(=O)N2CCCC(C(=O)c3ccc4ccccc4c3)C2)on1 (stereo unspecified) | 6.79% (inactive) | – | – | – |
| O=C1C(Cl)=C(Nc2ccc3cn[nH]c3c2)C(=O)c2ccccc21 | – | -29.2% | 5.8 µM (active) | – |
| Cc1ncc(CO)c(/C=N/NC(=O)c2ccc(O)cc2)c1O | -1.92% (inactive) | 19.8% | – | – |
| CN(C)c1ccc(C=NCCC2(c3ccccc3)CCOC(C)(C)C2)cc1 (stereo unspecified) | 3.28% (inactive) | -6.59% | – | – |
| CCOC(=O)C(C(=O)OCC)N(C#N)c1nc(N(C)C)nc(N(C)C)n1 | 1.46% (inactive) | 12.4% | – | – |
| O=C1Nc2ccc(S(=O)(=O)N3CCCC3C(=O)O)c3cccc1c23 (stereo unspecified) | -0.439% (inactive) | 2.18% | – | – |
| C=CCn1c(SCc2nc3sc(C(=O)O)c(C)c3c(=O)[nH]2)nnc1-c1ccccc1 | 3.05% (inactive) | -15.1% | – | – |
| COC(=O)[C@H](CCSC)NC(=O)NCc1ccccc1F | -0.91% (inactive) | -14.5% | – | – |
| CN1CCN(C(c2ccc(Br)cc2)c2cc(Cl)c3cccnc3c2O)CC1 (stereo unspecified) | – | 5.13% | 20.6 µM (active) | – |
| O=C(NCC1CCN(C(=O)c2ccc([N+](=O)[O-])cc2)CC1)C(=O)Nc1ccccc1 | – | -0.701% | – | inactive |
| COc1cc(CNC2CCCCC2OC)cc(OC)c1OC (stereo unspecified) | -4.46% (inactive) | 3.58% | – | – |
| CCN(CC(=O)NCc1ccc(F)cc1)C(=O)c1ccc(COc2ccccc2)cc1 | 7.05% (inactive) | 2.25% | – | – |
| O=C(CN1CCN(Cc2ccccc2Cl)CC1)N/N=C/c1cccs1 | 0.0195% (inactive) | 19.5% | – | – |
| O=c1ccc(-c2ccc(S(=O)(=O)N3CCN(c4cccc(Cl)c4)CC3)o2)n[nH]1 | – | 7.08% | – | inactive |
| CC(C)(O)CC[C@@H](O)[C@](C)(O)[C@H]1CC[C@@]2(O)C3=CC(=O)[C@@H]4C[C@@H](O)[C@@H](O)C[C@]4(C)C3CC[C@]12C (stereo partly specified) | -9.22% (inactive) | -13.6% | – | – |
| CCn1cc(CNC(=O)c2ccc(OC3CCN(Cc4ccccn4)CC3)cc2)cn1 | – | -18.8% | 3.66 µM (active) | – |
| CCOC(=O)NC(=O)CSc1cc(C)c2cc(C)cc(C)c2n1 | 4.15% (inactive) | -6.06% | – | – |

| SMILES | lipid storage change, negative = inhibition | cell number change | Potency | outcome |
| --- | --- | --- | --- | --- |
| COC(=O)CNC(=O)C1CCN(S(=O)(=O)c2cnc[nH]2)CC1 | – | -7.96% | 0.326 µM (active) | – |
| Nc1ccc(C(=O)N/N=C/c2c[nH]c3ccccc23)cc1 | 9.89% (inactive) | 14.6% | – | – |
| Cc1ccc(S(=O)(=O)c2nnn(-c3cccc(F)c3)c2N)cc1 | 1.42% (inactive) | -21.1% | – | – |
| O=C(N/N=C/c1ccccc1Cl)c1cccc(F)c1 | 13.9% (inactive) | 0.333% | – | – |
| Cc1oc(/N=C/c2ccccc2O)c(C#N)c1C | 5.93% (inactive) | -11.3% | – | – |
| CC(Oc1ccc(-c2ccccc2)cc1)C(=O)N1CCOCC1 (stereo unspecified) | – | 17.9% | 2.91 µM (active) | – |
| CN(C)S(=O)(=O)c1ccc2c(c1)nc(CCC(=O)NCc1ccc(Cl)cc1)n2C | -6.65% [at 9.22 µM] (inactive) | -1.78% | – | – |
| CNC(C)C#Cc1ccc2oc3cccc(OC)c3c(=O)c2c1 (stereo unspecified) | -27.3% (inactive) | 16.5% | – | – |
| Cc1ccccc1OC(=O)CCC(=O)OCCCC(F)(F)C(F)(F)F | – | 10.2% | 29.1 µM (active) | – |
| CN(C(=O)COC(=O)CCc1nc2ccccc2c(=O)[nH]1)C1CCS(=O)(=O)C1 (stereo unspecified) | -17.9% (inactive) | -1.94% | – | – |
| CCOC(=O)CSc1nnc(-c2ccc3ncccc3c2)n1C | 19.8% (inactive) | -5.02% | – | – |
| O=C(NCC(O)c1ccc2ccccc2c1)c1c(F)cccc1F (stereo unspecified) | 10.9% (inactive) | 4.67% | – | – |
| Cc1ccc(C(=O)NCC(c2ccco2)N2CCCCC2)s1 (stereo unspecified) | 0.161% (inactive) | 20.8% | – | – |
| CC(CCc1ccccc1)NC(=O)CN1CCN(c2ccc(O)cc2)CC1 (stereo unspecified) | -11.9% (inactive) | 0.962% | – | – |
| Cc1cc(C)cc(C(=O)OCC(=O)N2CCCCCC2)c1 | 0.176% (inactive) | -14.4% | – | – |
| COc1ccc(-c2csc3nc(C(C)(C)C)oc(=O)c23)cc1OC | -1.34% (inactive) | 0.241% | – | – |
| COC(=O)c1cccc(-c2ccc(/C=N/N3C(=O)C4C5C=CC(C6CC56)C4C3=O)o2)c1 (stereo unspecified) | -10.1% (inactive) | -7.37% | – | – |
| Cc1ccc2cc(CCNC(=O)c3ccc(S(=O)(=O)N4CCCCC4)cc3)c(=O)[nH]c2c1 | 20.6% [at 9.22 µM] (inactive) | 17.8% | – | – |
| COc1ccc(C(CCN2CCCC(C)C2)c2c(OC)cc(OC)c3c(C)cc(=O)oc23)cc1 (stereo unspecified) | – | 7.77% | – | inactive |
| Cc1ccc(NC(=O)CSc2nnc(CNC(=O)c3ccco3)o2)cc1 | -12.8% (inactive) | – | – | – |
| O=S(=O)(NCCc1ccccn1)c1ccc(-c2ccccn2)s1 | 5.79% (inactive) | -6.49% | – | – |
| CCCCNC(=O)CC1NCCNC1=O (stereo unspecified) | -8.27% (inactive) | -9.85% | – | – |
| COC(=O)c1ccccc1CSc1nsc(/C=C/N(C)C)c1C#N | 9.5% (inactive) | 7.59% | – | – |
| Cc1ccc(S(=O)(=O)N2CCCOC2)cc1 | – | -23.3% | 20.6 µM (active) | – |
| COc1ccc(C(=O)NCCCc2ccccc2)cc1OC | 2.62% (inactive) | -16.4% | – | – |
| Clc1ccc(OCc2cn3cccnc3n2)c2ncccc12 | – | – | – | inactive |
| O=C(CN(Cc1ccccc1)C(=O)CCC(=O)Nc1nccs1)NCc1ccccc1 | -11.3% (inactive) | -17.1% | – | – |
